What all share (format): functional
In experiment [1] the target is Solute carrier family 2, facilitated glucose transporter member 1 (Homo sapiens) (UniProt P11166). The experiment in a line: ST_JUDE_LEISH: Cytotoxicity at 2uM final concentration against transgenic Leishmania Mexicana promastigotes LmGLUT1 that are glucose transport deficient and complemented with the human glucose transporter GLUT1. Activity is measured by DNA content using SYBR green in vitro.

The target in experiment [2] is Hexose transporter 1 (Plasmodium falciparum) (UniProt O97467). The experiment in a line: ST_JUDE_LEISH: Cytotoxicity at 2uM final concentration against transgenic Leishmania Mexicana promastigotes LmPfHT that are glucose transport deficient and complemented with the Plasmodium falciparum hexose transporter. Activity is measured by DNA content using SYBR green in vitro.

The target in experiment [3] is Glucose transporter (Leishmania mexicana) (UniProt O61059). The experiment in a line: ST_JUDE_LEISH: Cytotoxicity at 2uM final concentration against transgenic Leishmania Mexicana promastigotes LmGT2 that are glucose transport deficient and complemented with the L. Mexicana glucose transporter 2. Activity is measured by DNA content using SYBR green in vitro.

This is an account of results in ChEMBL document CHEMBL3433997, “St. Jude Leishmania screening dataset” (2016).

Chain of Solute carrier family 2, facilitated glucose transporter member 1 (Homo sapiens) (P11166 whole entry): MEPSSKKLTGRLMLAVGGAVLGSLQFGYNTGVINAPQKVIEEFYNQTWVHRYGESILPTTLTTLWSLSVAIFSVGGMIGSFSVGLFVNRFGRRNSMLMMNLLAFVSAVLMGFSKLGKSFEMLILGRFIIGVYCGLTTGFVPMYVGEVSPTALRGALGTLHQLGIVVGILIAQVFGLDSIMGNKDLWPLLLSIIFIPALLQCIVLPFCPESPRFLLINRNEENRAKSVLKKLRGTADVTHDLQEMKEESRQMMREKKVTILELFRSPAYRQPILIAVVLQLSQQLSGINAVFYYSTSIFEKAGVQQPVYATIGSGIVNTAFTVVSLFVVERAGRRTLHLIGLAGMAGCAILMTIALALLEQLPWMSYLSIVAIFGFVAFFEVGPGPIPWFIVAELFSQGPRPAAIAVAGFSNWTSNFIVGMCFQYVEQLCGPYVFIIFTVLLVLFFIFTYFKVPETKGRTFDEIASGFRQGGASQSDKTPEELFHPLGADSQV

Usually inhibition stands for the change of the read-out against control, counted positive when it falls. For `Cc1cc2c(NC(=O)NC3CCN(CCc4ccccc4Cl)CC3)cccc2cn1`, the inhibition turned out to be 2.51% in experiment [1], 1.74% in experiment [2] and 1.68% in experiment [3].
The corresponding values for `COc1cc(OC)c2c(c1Cl)O[C@]1(C2=O)C(=O)C(Cc2ccccc2)(Cc2ccccc2)C(=O)C[C@H]1C` are 2.41%, 3.13% and 2.6%.
The corresponding values for `Nc1nc(N)c2c(Sc3ccc(F)cc3)cccc2n1` are 6.11%, 6.64% and 7.67%.
In the same order, the values of `CCCCCCNC(=O)C1Cc2c([nH]c3ccc(F)cc23)C2(CCN(Cc3ccccc3)CC2)N1` (stereo not drawn) are 12.7%, 9.28% and 7.57%.
Take `O=c1c(NCCCN(Cc2ccc(F)cc2)c2ccccn2)c(NCc2cccnc2)c1=O`: the inhibition in experiment [1] was determined as 1.33%; in experiment [2], 1.81%; in experiment [3], 1.65%.
In the same order, the values of `O=C(NCCCCN1CCN(c2cccc3c2CCCC3)CC1)c1ccc(NC(=O)c2ccc(Cl)cc2)cc1` are 3.35%, 1.45% and 1.92%.
In the same order, the values of `COc1ccc(C(=O)NCC(C)(C)c2nc(-c3ccc(Cl)c(O)c3)c(-c3ccncc3)[nH]2)cc1OCCN(C(C)C)C(C)C` are -1.11%, -0.86% and -1.98%.
The corresponding values for `Cc1cc(=NN=Cc2ccc(F)cc2)c2cccc(C)c2[nH]1` are 3.22%, 2.28% and 3.02%.
As to `CC(C)(C)c1cc(CN2CCN(Cc3ccccc3)CC2)cc(C(C)(C)C)c1O`, the inhibition was found to be 1.34% in experiment [1], 2.9% in experiment [2] and 2.7% in experiment [3].
Turning to `CC[C@@H]([C@@H](Cc1cc2ccccc2s1)C(=O)N[C@@H](CCCCNC(=O)OCc1ccccc1)C(=O)Nc1ccccn1)N(O)C=O`, the inhibition is 5.52% in experiment [1], 4.31% in experiment [2] and 3.75% in experiment [3].
In the same order, the values of `COc1ccc(CCN(C)CCCCc2ccc(NC(=O)c3cccc4c(=O)c5cc(F)ccc5sc34)cc2)cc1OC` are 9.78%, 4.42% and 2.03%.
`Cc1ccccc1N1CCN(c2ccc(C(=O)Nc3ccccc3)cc2)CC1`: the inhibition in experiment [1] is -0.27%; in experiment [2] it was 0.69%; in experiment [3] it was 1.33%.
The corresponding values for `COc1ccc(-c2cnn3ccc(Nc4cc(OC)c(OC)c(OC)c4)nc23)cc1OC` are 17.3%, 11.4% and 9.46%.
The corresponding values for `CN(C)Cc1cccc(-c2cnc(N)c(-c3nc4cc(S(C)(=O)=O)ccc4[nH]3)c2)c1` are 2.57%, 5.29% and 3.97%.
As to `Cc1nc(C)c(-c2ccc(Oc3cc(Cl)cc(Cl)c3)cc2)c(O)c1Br`, the figures for the inhibition in experiment [1], in experiment [2] and in experiment [3] were 1.01%, 2.38% and -1.58%, respectively.
For the compound `COc1nc2c(CCN3CC[C@H](NCc4cc(C#N)c5c(c4)CCO5)[C@H](O)C3)ccnc2cc1F`, the inhibition was 8.01% in experiment [1], 8.15% in experiment [2] and 0.58% in experiment [3].
The corresponding values for `COC(=O)c1cccc(CNCc2ccc(-c3ccc(-c4nc5cccc(C)c5[nH]4)cc3)cc2)c1` are 6.68%, 1.95% and 1.08%.
In the same order, the values of `CCN(CCS(C)(=O)=O)Cc1ccc(-c2ccc3ncnc(Nc4ccc(OCc5cccc(F)c5)c(Cl)c4)c3c2)o1` are 2.48%, 0.54% and -0.09%.
In the same order, the values of `CC(=O)Nc1cccc(C(=O)Nc2cccc(-c3ccc(-c4nc5cc(F)ccc5[nH]4)s3)c2)c1` are 2.81%, 3.63% and 0.19%.
Take `Cc1ccc2nc3sc(C(=O)NCCCN4CCC(N5CCCCC5)CC4)cc3cc2c1`: the inhibition in experiment [1] is -0.92%; in experiment [2] it was 3.13%; in experiment [3], 3.19%.
The corresponding values for `CCN1CCN(c2cc(C)c3cc(NC(=O)c4ccc(N(CC)CC)cc4)ccc3n2)CC1` are -0.29%, 2.18% and -3.38%.
The corresponding values for `COc1cc(Cc2cnc(N)nc2N)ccc1OCc1csc(-c2ccc(Cl)cc2)n1` are 10%, 11.7% and 9.8%.
The corresponding values for `COc1ccc(CNCCc2cccs2)cc1-c1ccc(OC)c(S(=O)(=O)NCCN2CCCC2)c1` are 3.2%, 1.85% and 3.49%.
`CC(C)(C)c1cc(C(=O)N2CCC(c3ccccn3)CC2)n(Cc2ccccc2)n1`: the inhibition is 0.22% in experiment [1], 1.08% in experiment [2] and -0.6% in experiment [3].
In the same order, the values of `COc1cccc2c(N/N=C/c3ccc([N+](=O)[O-])cc3)ccnc12` are 11.3%, 6.04% and 1.25%.
In the same order, the values of `CN(C)CCNCc1ccc(-c2ccc(-c3nc4ccccc4[nH]3)s2)cc1` are 13.7%, 14.5% and 12.8%.
The corresponding values for `CCOc1c(CNCCCNc2cc(=O)c3ccccc3[nH]2)cc(I)cc1C(C)(C)C` are -0.21%, 1.18% and 0.27%.
For the compound `O=C(c1ccc([N+](=O)[O-])o1)N1CCC(Cc2ccc(C(F)(F)F)cc2)CC1`, the inhibition came to 9.05% in experiment [1], 22.5% in experiment [2] and 0.45% in experiment [3].
In the same order, the values of `CCc1sc(-c2cc(Cl)ccc2OC)nc1C(=O)NCCN1CCCCC1` are 4.48%, 4.06% and 4.96%.
In the same order, the values of `CC(C)(C)CCN1CCC(CNC(=O)c2cc(-c3cccc(C(F)(F)F)c3)cs2)C1` (stereo not drawn) are 3.1%, 2.95% and -0.8%.
In the same order, the values of `Cc1cc(-c2c[nH]c3ncc(-c4cccc5ncccc45)cc23)ccc1C(=O)O` are 0.89%, 0.55% and 0.66%.
In the case of `CC(CNC(=O)c1cc2c(Cl)cc(Cl)cc2[nH]1)CNc1cc(=O)c2ccccc2[nH]1` (stereo not drawn), the inhibition in experiment [1] was -0.17%; in experiment [2], 1.37%; in experiment [3], 2.08%.
The corresponding values for `O=C(NCc1cccc(F)c1)c1ccc(O)c(-c2cc(Cl)cc(Cl)c2)c1` are 4.04%, 3.75% and 4.34%.
As for `CSC1=NC(=Nc2ccccc2C)C2(CCC(C(C)(C)C)CC2)N1c1ccccc1Cl` (stereo not drawn), the inhibition was -1.03% in experiment [1], -3.95% in experiment [2] and -2.88% in experiment [3].
The corresponding values for `CCCCCN1C(=O)C(c2ccccc2)(c2ccccc2)N=C1N` are 4.32%, 2.96% and 4.92%.
In the same order, the values of `CCc1cn2c3c(cc(C(=O)N[C@@H](Cc4ccccc4)[C@H](O)CNCc4cccc(C)c4)cc13)N(C)S(=O)(=O)CC2` are 1.35%, 0.76% and 2.29%.
The corresponding values for `O=C(/C=C/c1ccc(Cl)c(Cl)c1)NCCCCCN1CCC(n2c(=O)[nH]c3ccccc32)CC1` are 8.14%, 7.32% and 7.73%.
In the case of `O=c1ccc2ccc(F)c3c2n1CC3CN1CCC(NCc2ccc(-c3cccc(Cl)c3)nc2)CC1` (stereo not drawn), the inhibition in experiment [1] was 26.2%; in experiment [2] it was 21.3%; in experiment [3], 14.9%.
The corresponding values for `CC1CN(Cc2cccc(-c3ccc(-c4nc5ccccc5[nH]4)cc3)c2)CC(C)O1` (stereo not drawn) are 3.06%, 4.42% and 2.3%.
As for `O=C(Nc1cccc(Cl)c1Cl)N[C@H]1CCN(CCCCCNC(=O)C2CC2c2ccc(Cl)c(Cl)c2)C1` (stereo partly drawn), the inhibition in experiment [1] came out at 5.31%; in experiment [2], 4.52%; in experiment [3] it was 1.19%.
The corresponding values for `CN1CCC(Oc2ccc(CN3CC[C@H](NC(=O)c4ccc(Cl)c(Cl)c4)C3)cc2Cl)C1` (stereo partly drawn) are 15.3%, 16% and 3.89%.
On to `O=c1cc(NCCCNCc2sc(Br)c(Br)c2Br)[nH]c2ccccc12`, for which the inhibition in experiment [1] worked out at 10.5%; in experiment [2] it was 9.87%; in experiment [3] it was 10.4%.
In the same order, the values of `CCN(CC)CCNc1nccc(N(C)c2ccc(NC(=O)Nc3cc(C(F)(F)F)ccc3F)cc2)n1` are 5.98%, 2.93% and 0.26%.
In the same order, the values of `O=C(NCCCN1CCOCC1)c1cccc(Nc2nccc(Nc3ccc(Oc4ccccc4)cc3)n2)c1` are 2.39%, -0.18% and -0.86%.
In the same order, the values of `CN(C)CCN(C)Cc1cccc(-c2cccc(NC(=O)c3cccc(C#N)c3)c2)c1` are 2.87%, 2.86% and 4.89%.
In the case of `O=C(Nc1ccc(Br)cc1)N(CCN1CCOCC1)CC(O)COCc1ccc(F)cc1` (stereo not drawn), the inhibition is 1.97% in experiment [1], 1% in experiment [2] and -8.93% in experiment [3].
In the same order, the values of `CN1CCN(c2ccnc3ccc(NC(=O)Nc4cccc(C#N)c4)cc23)CC1` are 1.6%, 2.57% and 2.19%.
In the case of `Cc1cc(NC2CCN(CC3CCCCC3)CC2)nc(Nc2ccccc2Cl)n1`, the inhibition in experiment [1] is 2.86%; in experiment [2], 6.27%; in experiment [3] it was 0.85%.
In the same order, the values of `N=C1c2ccccc2CN1CC(=O)c1ccc(Cl)c(Cl)c1` are 0.66%, 2.37% and 2.53%.
For `Cc1ccccc1C1CCN(C2CCC(NC(=O)/C=C/c3cccc(Cl)c3)CC2)CC1` (stereo not drawn), the inhibition in experiment [1] is -2.09%; in experiment [2], -2.1%; in experiment [3], -3.2%.
For `CCNc1cc(C(=O)N[C@@H](Cc2cc(F)cc(F)c2)[C@H](O)CNCc2cccc(C(F)(F)F)c2)cc(N2CCCCS2(=O)=O)c1`, the inhibition in experiment [1] was -0.07%; in experiment [2], -0.7%; in experiment [3], -1.62%.
